The source of these data is PubChem BioAssay.

“And” between values parts separate entries of the source, which are not always exact repeats. Equal values may be shown once. The source made the active and inactive calls. Cut-off read from the data, not from the text of the source, unless noted: active = parasite load remaining mostly below about 12% (no sharp cut-off); inactive = mostly above about 10%.

Assay [1] in a line: P. berghei load reduction in hepatocytes – cell-based, HepG2, luciferase luminescence, HepG2 viability, primary screen (AID 624349).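 Note: 100% = mean of DMSO negative control wells on the same plate.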 The following applies: P. berghei liver stage in HepG2, luciferase luminescence, concentration not given here; parasite load remaining: stronger effect = lower value; viability: measured here: HepG2 viability without parasites.
A short description of assay [2]: Wnt pathway potentiators raising nuclear beta-catenin – imaging, WNT3A-conditioned medium, mouse C2C12, NPC library, primary screen (AID 1117326; in the data active = nuclear beta-catenin stimulation mostly above about 4.2%, no sharp cut-off; inactive = mostly below about 10%). The following applies: stronger effect = higher value.
Assay [3] can be described thus: stimulators of insulin release from INS-1E, primary screen, cell-based, 5 mM glucose, NPC library (AID 1117329;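 active = compound raises insulin release from rat beta cells at 5 mM glucose, no numeric limit stated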). As to conditions: rat INS-1E insulin secretion, at 10 µM, stronger effect = higher value.
A short description of assay [4]: growth inhibition of GSK3B-pretreated HCT116 cells – cell-based, CellTiter-Glo, 0.2 to 20 µM (AID 1117336;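 active = compounds lowering colon cancer cell viability after pretreatment blocking the GSK3B kinase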). The following applies: HCT116 viability after GSK3B inhibitor, at 20 µM, stronger effect = higher value. On the technique in general: Cellular ATP, detected with luciferase, serves as a proxy for viable cell number.
A short description of assay [5]: inhibition of endothelial tube formation, primary screen, imaging, VEGF stimulated, CD31 staining, tube area, NPC library (AID 1117340;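 active = compound that reduces growth-factor-driven endothelial tube area in a mixed cell culture, no cutoff stated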). The following applies: VEGF-stimulated ADSC/ECFC co-culture, at 10 µM, stronger effect = higher value.
Assay [6] in a line: GLP1 release stimulators, primary, NCI-H716, NPC library (AID 1117341;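 active = compound raises GLP1 secretion from the human gut endocrine cells, with no numeric limit stated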). As to conditions: NCI-H716 cells, at 10 µM, stronger effect = higher value.
Assay [7] in a line: HCT116 colon cancer cell growth inhibition, primary screen, CellTiter-Glo luminescence, NPC library (AID 1117342;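 active = compounds that lower survival of HCT116 colon cancer cells in the luminescence readout, no numeric limit stated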). As to conditions: at 20 µM (top of the series).
A short description of assay [8]: reduced SW480 viability measured with CellTiter-Glo, NPC library, primary (AID 1117343;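 active = compounds that lower viability of the colon cancer cells in the luminescence readout, with no numeric limit stated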). As to conditions: CellTiter-Glo luminescence; at 20 µM (top of the series).
Assay [9] is described as follows: NPC library primary testing for decreased DLD-1 cell viability via CellTiter-Glo (AID 1117346;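 active = compounds that lower survival of DLD-1 colon cancer cells in the luminescence readout, no cutoff given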). The following applies: DLD-1 viability, CellTiter-Glo luminescence; at 20 µM (top of the series).
Assay [10] addresses 6-phosphogluconate dehydrogenase, decarboxylating (Homo sapiens) (UniProt P52209). Briefly: inhibition of human phosphogluconate dehydrogenase – biochemical, recombinant enzyme, NADPH absorbance, primary screen (AID 1159550;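 active = at least 20% inhibition of 6-phosphogluconate dehydrogenase activity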). The following applies: recombinant 6PGD, NADPH absorbance 341 nm; at 10 µM; stronger effect = higher value.
Assay [11] can be described thus: viability loss with induced miR-34 in A549 – imaging, A549 dox-inducible miR-34, nuclei and caspase counts, primary screen (AID 1347080;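 active = compounds whose cell count with miR-34 switched on is under 0.7 times the count with it off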). As to conditions: A549 miR-34 inducible, Hoechst nuclei count, 48 h.
In assay [12] the target is Mitogen-activated protein kinase 7 (Homo sapiens) (UniProt Q13164). The assay is described as follows: Gal4-ERK5 driven luciferase induction – cell-based, HTS, primary screen (AID 1508626;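 active = luciferase signal above three times the same-plate solvent-only control wells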;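 note: luciferase driven by Gal4-ERK5 fusion binding five Gal4 sites before minimal TATA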). As to conditions: HeLa Gal4-ERK5 transactivation, 18 h, at 5 µM, stronger effect = higher value.
Chain of Mitogen-activated protein kinase 7 (Homo sapiens) (Q13164 whole entry, looked up, the tested form may be a part): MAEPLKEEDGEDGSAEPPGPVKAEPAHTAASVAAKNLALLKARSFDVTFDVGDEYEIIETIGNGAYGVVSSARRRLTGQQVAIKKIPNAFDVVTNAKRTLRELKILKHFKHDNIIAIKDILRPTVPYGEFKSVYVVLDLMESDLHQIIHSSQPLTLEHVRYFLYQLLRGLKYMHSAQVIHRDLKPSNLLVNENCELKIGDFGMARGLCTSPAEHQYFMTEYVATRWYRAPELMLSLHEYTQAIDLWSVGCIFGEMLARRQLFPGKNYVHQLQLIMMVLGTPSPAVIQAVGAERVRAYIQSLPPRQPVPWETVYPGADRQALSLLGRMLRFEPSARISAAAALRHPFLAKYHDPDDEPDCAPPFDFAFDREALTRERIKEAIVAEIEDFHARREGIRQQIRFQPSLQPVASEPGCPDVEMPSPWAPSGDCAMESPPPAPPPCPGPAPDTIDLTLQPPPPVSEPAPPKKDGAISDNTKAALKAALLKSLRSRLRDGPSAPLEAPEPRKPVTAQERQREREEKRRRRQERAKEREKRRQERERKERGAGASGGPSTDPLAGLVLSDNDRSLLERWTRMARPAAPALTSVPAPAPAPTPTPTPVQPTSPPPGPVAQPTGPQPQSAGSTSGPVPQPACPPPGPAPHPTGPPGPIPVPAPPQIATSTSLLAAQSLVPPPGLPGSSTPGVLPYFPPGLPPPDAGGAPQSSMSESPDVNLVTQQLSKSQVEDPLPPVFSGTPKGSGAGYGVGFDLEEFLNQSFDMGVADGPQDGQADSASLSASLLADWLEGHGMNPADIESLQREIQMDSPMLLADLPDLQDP
Assay [13] is described as follows: galactose survival enhancers in mitochondrial complex I cybrids – cell-based, galactose medium, ATP luminescence, primary screen (AID 1645843;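 active = z-score of at least 1.8 in each of two replicates, scored against plate mean and spread of sample wells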;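 note: positive z means more ATP and so rescue of galactose-driven cybrid death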). The following applies: complex I mutant cybrid cells, 72 h, stronger effect = higher value.
The nature of assay [14]: EMT-state selective cytotoxicity in co-culture – imaging, PC-3E GFP, TEM4-18 mCherry, primary screen (AID 1345086;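 active = compounds killing one labelled cell type while sparing the other, by normalised counts and ratio limits, not self-fluorescent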;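 for all read-outs here: cells exposed to compound for 72 h before imaging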;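 for red/green cell ratio (normalised): normalised mesenchymal count divided by normalised epithelial count so high means epithelial killing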). The following applies: PC-3E GFP / TEM4-18 mCherry co-culture, imaging cell counts, at 1 µM; for red/green cell ratio (normalised): actives lie on both sides.
The subject of assay [15] is Aerobactin synthetase IucA (Klebsiella pneumoniae hvKP1). Briefly: IucA enzyme inhibition, primary screen, biochemical, Spectrum library (AID 1346200; call rule not given here;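 note: 100% = wells without compound and 0% = wells lacking enzyme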). As to conditions: malachite green pyrophosphate, A620, at 8 µM, stronger effect = lower value.
A short description of assay [16]: yeast 75Q aggregation reduction – 75Q-TubU reporter (AID 1593). As to conditions: Yeast 75Q polyglutamine aggregation reporter.
Assay [17] can be described thus: blockers of cytochrome c efflux from mitochondria – biochemical, purified mitochondria (AID 1603).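 Note: mouse liver mitochondria challenged with calcium chloride; signal normalized to the plate average as 100%.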 The following applies: stronger effect = lower value.
Assay [18] in a line: polyglutamine aggregate formation blockers (AID 1604). The following applies: polyglutamine-induced protein aggregation inhibition assay; stronger effect = higher value; tested at 2.5 µM.
Assay [19] concerns the target NAD(+) hydrolase SARM1 (Homo sapiens) (UniProt Q6SZW1). Briefly: blocking NAD cleavage by SARM1 SAM-TIR – cell lysate, NAD-Glo luminescence (AID 1508614;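 active = compound whose remaining NAD level is above about 45 nM, limit read from the data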;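 note: higher remaining NAD means stronger inhibition of SARM1 NADase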). As to conditions: SAM-TIR HEK293T lysate NADase, at 1 µM, stronger effect = higher value.
The mark [20] stands for this setting: measured here: relative caspase fold change +Dox/-Dox.
Setting [21] is: measured here: total cells with miR-34 induction, stronger effect = lower value.
The mark [22] stands for this setting: measured here: total cells without miR-34 induction.
[23] abbreviates: measured here: epithelial PC-3E GFP cell survival.
[24] abbreviates: measured here: mesenchymal TEM4-18 mCherry cell survival.

Chain of 6-phosphogluconate dehydrogenase, decarboxylating (Homo sapiens) (P52209 whole entry, looked up): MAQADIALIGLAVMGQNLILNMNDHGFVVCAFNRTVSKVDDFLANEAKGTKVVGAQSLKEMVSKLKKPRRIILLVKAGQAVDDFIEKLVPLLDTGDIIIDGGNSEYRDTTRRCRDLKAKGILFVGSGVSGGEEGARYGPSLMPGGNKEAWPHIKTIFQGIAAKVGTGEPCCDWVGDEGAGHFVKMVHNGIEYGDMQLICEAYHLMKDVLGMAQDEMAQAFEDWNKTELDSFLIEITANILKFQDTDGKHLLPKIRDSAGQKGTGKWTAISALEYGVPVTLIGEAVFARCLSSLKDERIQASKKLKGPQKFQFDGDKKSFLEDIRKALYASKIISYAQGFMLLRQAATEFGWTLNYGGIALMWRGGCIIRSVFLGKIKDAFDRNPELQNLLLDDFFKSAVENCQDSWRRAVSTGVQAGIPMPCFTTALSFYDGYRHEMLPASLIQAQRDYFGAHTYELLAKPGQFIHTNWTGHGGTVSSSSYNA
Chain of NAD(+) hydrolase SARM1 (Homo sapiens) (Q6SZW1 whole entry, looked up): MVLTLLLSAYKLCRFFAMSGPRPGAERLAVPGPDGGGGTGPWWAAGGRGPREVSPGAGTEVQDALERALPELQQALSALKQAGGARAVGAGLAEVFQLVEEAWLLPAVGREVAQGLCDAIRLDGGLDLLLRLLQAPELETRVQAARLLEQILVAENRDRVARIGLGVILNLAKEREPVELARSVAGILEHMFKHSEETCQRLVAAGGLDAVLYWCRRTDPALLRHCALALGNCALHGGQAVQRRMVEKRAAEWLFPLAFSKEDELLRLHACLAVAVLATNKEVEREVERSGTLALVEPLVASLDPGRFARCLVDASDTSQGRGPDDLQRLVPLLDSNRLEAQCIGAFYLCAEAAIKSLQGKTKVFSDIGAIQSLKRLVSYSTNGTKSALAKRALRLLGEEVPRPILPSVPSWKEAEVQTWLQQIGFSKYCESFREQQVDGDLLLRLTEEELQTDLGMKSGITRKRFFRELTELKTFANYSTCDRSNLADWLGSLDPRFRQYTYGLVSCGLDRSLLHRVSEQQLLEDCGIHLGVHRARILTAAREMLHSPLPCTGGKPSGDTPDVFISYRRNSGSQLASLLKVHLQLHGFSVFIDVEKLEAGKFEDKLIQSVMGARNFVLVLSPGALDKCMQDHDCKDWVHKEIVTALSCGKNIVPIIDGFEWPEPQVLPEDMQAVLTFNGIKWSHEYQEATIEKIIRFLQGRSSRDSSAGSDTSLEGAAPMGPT

As a reminder, the viability is a read-out of living cells in per cent, often relative to untreated cells. As a reminder, the inhibition is the relative decrease from the control value, in per cent. For `N[C@@H]1C[C@H]1c1ccccc1`, in assay [1], the parasite load remaining was 105% (inactive). Also, the viability in assay [1] is 90.9%. The nuclear beta-catenin stimulation was 1.6% (inactive) in [2] (at 10 µM) and 2.1% in assay [2] (stimulation, at 2 µM). For the same compound, in [3], the insulin secretion stimulation was 0.5% (active). The viability decrease in [4] is -2.2% (inactive). Further, in assay [5], the tube area decrease was -22.1% (inactive). Further, the GLP1 secretion stimulation in assay [6] was 3.6% (inactive). In assay [7], the inhibition of viability is 19.4% (inactive). For the same compound, the results for the viability decrease (inhibition) in [8] and in assay [9] were 10% (inactive) and -5.6% (inactive), respectively. Also, the inhibition in [10] was -7.3% (inactive) and 0.348% (inactive). The fold change in [11] (stronger effect = lower value, cell number ratio, induced over uninduced) was 0.966 (inactive); in assay [11] (setting [20]) it was 1.35. Besides, the cell count in [11] (setting [21]) came to 9350; in [11] (setting [22]) it was 9680. The luciferase signal in assay [12] is 36 AU (inactive). Also, the z-score in assay [13] was 0.32 (inactive).

Consider `CC1=C2[C@H]3OC(=O)[C@@H](C)[C@@H]3CC[C@@]2(C)C=CC1=O`, for which the parasite load remaining in assay [1] is 92.1% (inactive). Besides, in assay [1], the viability is 72.5%. Further, the nuclear beta-catenin stimulation is 0.7% (inactive) in assay [2] (at 10 µM) and 1% in [2] (stimulation, at 2 µM). Moreover, in [3], the insulin secretion stimulation is 0% (inactive). Besides, the viability decrease in assay [4] is 1.65% (inactive). In addition, the tube area decrease in assay [5] is 15.6% (inactive). Further, in assay [6], the GLP1 secretion stimulation is -0.6% (inactive). The inhibition of viability in assay [7] was 1.8% (inactive). For the same compound, the values for the viability decrease (inhibition) in assay [8] and in [9] were 14.6% (inactive) and 3.8% (inactive), respectively. Also, in assay [10], the inhibition was 10.8% (inactive). Moreover, in assay [14], the red/green cell ratio (normalised) is 0.97 (inactive). Besides, the normalised cell number was found to be 1.11 in [14] (setting [23]) and 1.07 in assay [14] (setting [24]). Moreover, the activity remaining in [15] is 93.8% (inactive). In addition, the fold change in assay [11] (stronger effect = lower value) was 0.915 (inactive); in assay [11] (setting [20]), 0.797. Moreover, the values for the cell count in assay [11] (setting [21]) and in [11] (setting [22]) were 8180 and 8940, respectively. Further, the luciferase signal in assay [12] is 44 AU (inactive).

Turning to `CC[n+]1c(-c2ccccc2)c2cc(N)ccc2c2ccc(N)cc21`, the score in assay [16] is 0.43. The cytochrome c release ratio in [17] turned out to be 0.84. Also, the inhibition of aggregation in [18] was 47.5%. Moreover, the parasite load remaining in assay [1] was 116% (inactive). For the same compound, the viability in assay [1] worked out at 83.5%. In addition, the nuclear beta-catenin stimulation is 17.6% (inactive) in assay [2] (at 10 µM) and 1% in assay [2] (stimulation, at 2 µM). Also, the insulin secretion stimulation in [3] was 2.1% (inactive). Moreover, in assay [4], the viability decrease was -24.6% (active). Besides, the tube area decrease in [5] is 29.5% (inactive). Further, in assay [6], the GLP1 secretion stimulation was -2.8% (inactive). Moreover, in assay [7], the inhibition of viability is 79.1% (active). Besides, the figures for the viability decrease (inhibition) in [8] and in assay [9] were 52.1% (active) and 83.7% (active), respectively. In assay [10], the inhibition is 7.37% (inactive). Moreover, in [14], the red/green cell ratio (normalised) is 2.8 (inactive). For the same compound, the normalised cell number in assay [14] (setting [23]) worked out at 0.31; in [14] (setting [24]) it was 0.87. In assay [15], the activity remaining is 95.2% (inactive). The remaining NAD in assay [19] was 10 nM (inactive). Besides, the luciferase signal in assay [12] was 104 AU (inactive).

Turning to `COc1c2c(cc3c1OCO3)CCN(C)C2`, the parasite load remaining in [1] was 101% (inactive) and 78.2% (inactive). The viability in assay [1] was 102% and 69.9%. For the same compound, the nuclear beta-catenin stimulation is 0.2% (inactive) in [2] (at 10 µM) and 1.3% in assay [2] (stimulation, at 2 µM). In assay [3], the insulin secretion stimulation was -1.1% (inactive). In addition, the viability decrease in [4] is 5% (inactive). Moreover, the tube area decrease in assay [5] was 4.7% (inactive). Besides, the GLP1 secretion stimulation in [6] is -0.1% (inactive). Besides, in assay [7], the inhibition of viability is -4.7% (inactive). The viability decrease (inhibition) was 36.7% (inactive) in assay [8] and 4.85% (inactive) in assay [9]. Besides, the inhibition in assay [10] is 1.73% (inactive). Besides, the activity remaining in [15] is 120% (inactive). In addition, the fold change was 0.866 (inactive) in [11] (stronger effect = lower value) and 1.09 in [11] (setting [20]). The cell count in assay [11] (setting [21]) stood at 9520; in assay [11] (setting [22]) it was 11000.
